M1 antag: antagonists of human M1 muscarinic receptor; AID 588852; inhibition, % at 3 µM; P11229; CHO-K1 hM1, Fluo-8 calcium fluorescence, ACh EC80 antagonist; 360,000 compounds, 1.3% hits;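 active = percent inhibition above its own plate's cutoff, namely the mean of that plate's compound wells plus 3 SD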;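 also: peak over basal fluorescence ratio during 140 s after agonist addition; 0% = ACh EC80 plus DMSO and 100% = DMSO alone without agonist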
Target sequence (P11229 whole entry, looked up): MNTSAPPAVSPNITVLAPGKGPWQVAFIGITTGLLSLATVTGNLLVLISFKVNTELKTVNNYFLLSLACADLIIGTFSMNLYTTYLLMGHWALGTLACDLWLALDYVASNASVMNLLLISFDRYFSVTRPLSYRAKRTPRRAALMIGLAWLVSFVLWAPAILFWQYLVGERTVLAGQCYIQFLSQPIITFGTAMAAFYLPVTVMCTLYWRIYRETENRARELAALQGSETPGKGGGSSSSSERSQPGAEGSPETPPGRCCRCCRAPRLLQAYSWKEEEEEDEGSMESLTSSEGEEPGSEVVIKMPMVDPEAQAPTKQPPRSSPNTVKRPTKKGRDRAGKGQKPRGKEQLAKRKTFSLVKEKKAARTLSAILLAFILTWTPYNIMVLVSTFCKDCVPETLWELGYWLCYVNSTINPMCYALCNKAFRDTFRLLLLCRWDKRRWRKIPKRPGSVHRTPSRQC
SKN-1 block: inhibitors of C. elegans SKN-1 | C. elegans VP596 Pgst-4::GFP/RFP ratio, acrylamide-induced, 24 h | inhibition, % at 21.8 µM | 360,000 compounds, 0.49% hits;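 active = interference check ratio from 0.5 to 1.5 plus GFP to RFP signal ratio inhibition reaching or exceeding a fixed threshold, cut at about 30% in these data, passing the limit was not always enough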
CHRM1 agonist: activates human CHRM1 receptor; CHO-K1 hM1, Fluo-8 calcium fluorescence, agonist mode; 0% DMSO, 100% acetylcholine EC100; P11229; 360,000 compounds, 0.33% hits; AID 588814; activation, % at 3 µM;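 active = activation above the run's mean compound activation plus 3 SD, cut at about 16% in these data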;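 also: peak over basal fluorescence ratio within a 140 s kinetic read after compound addition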
ATG4B inh: ATG4B (human) cysteine protease inhibition; Q9Y4P1; 340,000 compounds, 0.51% hits; AID 504462; inhibition, % at 8.33 µM; ATG4B cleavage of LC3-PLA2, NBD-HPC fluorescence, 1 h; in the data active = inhibition above about 40%
Myeloid diff 2: promotes myeloid progenitor differentiation; 360,000 compounds, 1% hits; ER-HoxA9 myeloid progenitors, lysozyme-GFP differentiation, flow cytometry; calls only at 10 µM; AID 624256;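 active = normalized GFP-positive differentiation at or above the plate's own cutoff, the solvent-only control mean plus 3 SD; inconclusive = no clear call, values can overlap the other calls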;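 also: cells exposed to compound for four days before flow analysis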
M1 PAM: potentiates human M1 receptor response to acetylcholine. activation, % at 3 µM. 360,000 compounds, 0.088% hits. P11229. CHO-K1 hM1, Fluo-8 calcium fluorescence, ACh EC20; 0% = ACh EC20, 100% = maximal ACh; in the data active = activation above about 19%, passing the limit was not always enough
The depositor's hits bear a star; i = inactive; ? = inconclusive; · = no result given; + = active, no number. Shown are actives, neighbours in structure and some others; about 3.5% of the full set was active somewhere.

SMILES	M1 antag	SKN-1 block	CHRM1 agonist	ATG4B inh	Myeloid diff 2	M1 PAM
COc1c2ccc(C(=O)NCCCCc3ccccc3)cc2nn1C	3	6	-5	-6	+	0
Cc1cc(NCC2CCCCC2)nc2ccccc12	11	15	-11	19	+	-10
Cc1cccnc1Nc1nc(-c2ccc(O)cc2)cs1	-4	7	-3	-16	i	3
Cc1ccc2c(c1)C(c1ccccc1)N(C(=O)CC(C)C)CC(=O)N2 (stereo not drawn)	-3	17	-6	8	i	4
COc1ccc(CCNC(=O)c2cc(-c3ccccn3)nc3c(Cl)cccc23)cc1OC	-11	10	-3	-8	i	5
Cc1onc(-c2c(Cl)cccc2Cl)c1C(=O)ONC(=O)c1cc(C(F)(F)F)cc(C(F)(F)F)c1	-10	-2	-8	-12	i	6
COC(=O)c1ccc(CSc2nc3ccccc3o2)cc1	10	40*	-1	-3	i	-1
c1ccc(COc2ccc(CNCc3cccs3)cc2)cc1	41*	11	-5	6	i	-23
O=C(CCC(=O)c1cccs1)NCc1cccnc1	-10	1	-6	-6	i	9
O=c1cc2oc3cc(O)c(O)cc3c(-c3ccccc3O)c-2cc1O	10	71	26*	9	i	-10
CN1/C(=C\C(=O)CN2C(=O)NC3(CCCCCC3)C2=O)C(C)(C)c2ccccc21	-15	57	0	-10	+	-5
CC(C)c1ccc(NC(=O)Nc2nc(C(N)COCc3ccccc3)cs2)cc1 (stereo not drawn)	10	5	2	·	i	3
COc1cc(C)ccc1NC(=O)Cc1csc(NC(=O)Nc2ccccc2OC)n1	4	13	-3	-12	i	-4
CCOC(=O)c1cnn(-c2ccccc2)c1NC(=O)CN1CCCCC1	-3	11	-4	2	i	2
CN1C[C@@H]2C(c3ccc(Cl)nc3)C3(c4ccccc4)CC2(C3)[C@H]1c1ccccc1 (stereo partly drawn)	84*	0	-14	-12	i	-40
CCCCN1CCNC[C@@H]1Cc1ccc(O)cc1	-3	1	-3	5	+	9
Clc1cccc(Cc2c(C3CCCCC3)nc3ccc(Br)cn23)c1	-28	-1	-2	·	i	0
O=C(c1ccc(=O)oc1)N1CCN(C(c2ccccc2)c2ccccc2)CC1	77*	-4	-12	-7	i	-33
COc1ccc(N2CCN(C(=O)C3(S(=O)(=O)c4ccc(C)cc4)CC3)CC2)cc1	-10	-5	-3	-6	i	9
CCN(CC)CCNC(=O)c1ccc2c(c1NCCO)C(=O)c1ccccc1C2=O	-8	42*	-8	1	·	4
O=C(c1ccc2c(=O)n3c(nc2c1)CCCCC3)N1CCN(c2ccccc2)CC1	2	-1	-4	-9	i	6
COc1ccc(OC)c(-c2c3cc(O)c(=O)cc-3oc3cc(O)c(O)cc23)c1	33*	69	222*	-138	i	-19
O=C(Cn1cnc2c(nnn2Cc2ccc(F)cc2)c1=O)Nc1ccccc1	-8	8	1	-6	i	6
O=C(OCc1ccccc1)N1CCC2CC1c1c(Cl)cccc12 (stereo not drawn)	-8	1	-8	9	i	-3
CC(C)Cc1ccc(C(C)C(=O)Nc2ccc(O)cc2)cc1 (stereo not drawn)	50*	9	54*	1	i	-15
SMILES	M1 antag	SKN-1 block	CHRM1 agonist	ATG4B inh	Myeloid diff 2	M1 PAM
O=C1Nc2c(Cl)cc(Cl)cc2C1=O	-14	6	16*	15	i	3
CN1CCN(c2nnc(-c3ccccc3)c(-c3ccccc3)n2)CC1	39*	-2	-9	2	i	-20
O=C(N/N=C/c1cccc(O)c1)N/N=C/c1cccc(O)c1	16	14	-8	-6	+	-19
CCOc1ccc(-n2c(-c3ccccc3)c[n+]3c2CCC3)cc1	38*	0	-5	-7	i	-15
COc1ccccc1CN(C)C(=O)c1cc(-c2cccs2)nc2ccccc12	27*	20	-4	-6	i	-12
Fc1cccc(Cl)c1C1Nc2cccc3cccc(c23)N1	-14	15	-2	10	i	9
Cc1[nH]c2ccccc2c1C(c1ccccn1)N1CCCC1 (stereo not drawn)	-25	-1	0	3	i	17
O=S(=O)(c1ccccc1F)N1CCN(c2nc(-c3cccnc3)nc3ccccc23)CC1	27	0	-2	-8	i	-9
COc1cccc(/C=N/NC(=O)c2cc(-c3ccccn3)nc3ccccc23)c1O	37*	1	-5	-2	i	-11
O=C(NCC1CCCO1)c1cc2c([nH]c3ccccc32)c(-c2cccc(Cl)c2)n1 (stereo not drawn)	35*	14	-2	-15	?	-24
CCOc1ccc(S(=O)(=O)NCc2ccc(C)cc2)c2cccnc12	-1	7	-4	-9	i	1
Cc1ccc(/C=C\c2nccc3c2[nH]c2ccccc23)cc1	6	10	-8	-7	+	-10
Cc1ccc(S(=O)(=O)Nc2cc(=O)[nH]c(SCc3ccc(Cl)cc3)n2)cc1	1	4	39*	-16	i	-15
CCNC(=O)C1CCCN(C(=O)c2c(-c3ccccc3)noc2C)CC1 (stereo not drawn)	15	10	0	·	i	1
CCOC(=O)C1CCC(CNCc2ccccc2C)CC1 (stereo not drawn)	53*	15	-8	-4	i	-23
CCOC(=O)C1CCN(C(=O)CNC(=O)c2nn(-c3ccc(OC)c(Cl)c3)c(=O)c3ccccc23)CC1	7	-2	-8	3	i	2

From PubChem BioAssay
